High-throughput results as filed in PubChem.
Only some compounds are listed: those with a hit (about 7.4% of all), similar ones and a draw of the others.
MITF inhib – MITF inhibition; TRPM1 promoter luciferase, luminescence, 24 h; inhibition, % (no concentration beside the values); hit rate 0.28% among 37,000; AID 2240; in the data active means inhibition above about 85%;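 further: human melanocyte line stably carrying TRPM1 promoter luciferase reporter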
PD-1 reversal – reversal of PD-1 mediated T-cell inhibition; primary human CD4 T cells, PD-L1 beads, CellTiter-Glo 96 h; activation, % (concentration not given with the values); 29,000 tested, under 10 active; call rule not given here;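 further: 0% = median vehicle wells and 100% = positive control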
NOMO-1 viab – STK33 inhibitor candidate reducing NOMO-1 cell viability; inhibition, % (no concentration beside the values); NOMO-1 AML viability, CellTiter-Glo luminescence, 72 h; hit rate 7.5% among 37,000; in the data active means inhibition above about 80%
Shh pathway inh – Sonic Hedgehog pathway inhibition; Shh-LIGHT2 Gli-luciferase reporter, 30 h; inhibition, % (test concentration not listed); hit rate 2.1% among 22,000;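 active means mean inhibition across valid replicates above about 65%, limit read from the data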;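 further: pathway switched on by Shh-conditioned medium diluted 1 in 25 in low serum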
YB-1 expression – YB-1 expression inhibition; delta delta Cp (YB-1 minus CDIP) (test concentration not listed); AID 434959; U2OS, qRT-PCR YB-1 vs CDIP delta delta Cp, 16 h; stronger effect = higher value; zero = DMSO, each unit about twofold; hit rate 0.37% among 30,000;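 active means delta delta Cp rounded down to an integer at or above 3, about 3 SD of DMSO wells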;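 further: higher means less YB-1 transcript or more CDIP transcript relative to DMSO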
Starred values were filed as active, the others as inactive; ? = inconclusive; . = no result shown.

SMILES	MITF inhib	PD-1 reversal	NOMO-1 viab	Shh pathway inh	YB-1 expression
CCN(CCS(=O)(=O)c1ccc(C)cc1)C(=O)c1ccc(-c2cc(C(F)(F)F)nn2C)s1	11.9	-0.9	-3.2	12.6	0.336
CCOC(=O)C1CCCCN1Cc1ccco1 (configuration not stated)	9.2	.	29.6	.	.
C[C@@H]1CC[C@]2(C(=O)O)CC[C@]3(C)C(=CCC4[C@@]5(C)CC[C@@H](O)[C@](C)(C(=O)O)C5CC[C@]43C)C2[C@H]1C (some centres not stated)	-1.3	-0.3	8.2	-7.7	1.29
O=C1CC(c2ccccc2)Oc2ccc(Cl)cc21 (configuration not stated)	-15.9	-6.1	115.0*	-48.2	0.0202
Cc1ccc2c(C)c(C(=O)Nc3sc4c(c3C(=O)NCc3ccco3)CCC4)oc2c1	0.1	.	102.6*	.	.
C[C@H]1CN([C@@H](C)CO)C(=O)Cc2cc(NS(=O)(=O)c3ccc(Cl)cc3)ccc2O[C@H]1CN(C)Cc1ccc(Cl)c(Cl)c1	4.6	1.5	97.2*	40.9	0.368
Cc1ccc(S(=O)(=O)Nc2cccc3c2O[C@@H](CN(C)Cc2ccc(C(=O)Nc4ccccc4N)cc2)[C@@H](C)CN([C@H](C)CO)C3=O)cc1	30.0	-0.3	136.5*	.	-0.103
C[C@H](CO)N1C[C@H](C)[C@@H](CN(C)Cc2ccc(Oc3ccccc3)cc2)Oc2c(NC(=O)c3ccc(-c4nccs4)cc3)cccc2C1=O	40.0	-1.9	111.6*	-4.4	-0.672
O=C(Nc1ccc(F)cc1F)c1cccnc1Sc1cccs1	-24.2	-2.0	12.7	.	-0.0392
COc1ccc(S(=O)(=O)N(C)CC(=O)Nc2ccc(Br)cc2F)cc1OC	12.6	-0.2	0.4	.	.
C[C@H](CO)N1C[C@H](C)[C@H](CN(C)Cc2ccc(Cl)c(Cl)c2)Oc2ccc(NC(=O)Nc3cccc4ccccc34)cc2CC1=O	18.7	0.1	40.1	-16.3	0.582
CN(C)CCNc1cn[nH]c(=O)c1Cl	-6.5	0.6	28.0	-36.7	-0.106
COC(=O)Nc1nc2ccc(C(=O)c3cccs3)cc2[nH]1	6.6	-22.6	94.2*	62.5	0.587
CCOc1ccc(NC(=O)C(C)Sc2nc3ccccc3s2)cc1 (configuration not stated)	29.1	0.3	10.1	.	.
Cc1noc(C)c1S(=O)(=O)Nc1ccc2c(c1)C(=O)N([C@H](C)CO)C[C@@H](C)[C@@H](CN(C)Cc1ccc(Oc3ccccc3)cc1)O2	9.3	-1.6	105.5*	43.4	0.199
Cn1c(/C=C/C=C/N2CCCC2)nc2ccccc2c1=O	-13.4	-1.5	120.5*	-3.3	-0.407
CCOC(=O)c1cnn(-c2ccccc2)c1NC(=O)C(C)(C)C	8.8	-0.1	25.5	10.1	0.17
C[C@@H]1CN([C@H](C)CO)C(=O)c2cccc(NC(=O)CCCCCC(=O)Nc3ccccc3N)c2O[C@H]1CN(C)Cc1ccncc1	3.4	1.8	8.4	.	-0.413
C/C(=N\O)c1ccc2c(c1)CCO2	-52.0	0.8	17.2	-64.3	-0.447
CCCCCCCC(O)C(O)C1CC(OC)=CC(=O)O1 (configuration not stated)	-0.6	0.3	5.2	-8.5	-0.0397
O=c1c2ccccc2nc(-c2ccco2)n1CCN1CCOCC1	-8.1	.	0.7	.	.
C[C@H]1CN([C@@H](C)CO)C(=O)c2cccc(NC(=O)CCCCCC(=O)Nc3ccccc3N)c2O[C@H]1CN(C)Cc1ccc(C(F)(F)F)cc1	35.4	-0.2	99.7*	.	-0.0831
C#CCOc1ccc(C(Nc2ccccn2)c2ccc3cccnc3c2O)cc1 (configuration not stated)	43.2	.	112.8*	.	.
Cc1cc(Cl)ccc1NC(=O)CSc1nnc(-c2ccc(Br)cc2)n1C	-4.0	2.2	33.1	.	.
C[C@H]1CN([C@@H](C)CO)C(=O)c2cc(NC(=O)Cc3cn(C)c4ccccc34)ccc2O[C@@H]1CN(C)Cc1ccncc1	22.1	.	95.8*	.	0.295
SMILES	MITF inhib	PD-1 reversal	NOMO-1 viab	Shh pathway inh	YB-1 expression
CC(CN1CCN(Cc2ccccc2)CC1)N(C(=O)c1ccc(C(C)(C)C)cc1)c1ccccn1 (configuration not stated)	19.5	-0.8	45.3	13.6	-0.448
CCOC(=O)c1cc(C#N)c(Oc2ccc(C)cc2)nc1C(F)(F)F	18.0	-2.2	72.8	16.2	0.3
C[C@@H]1CN([C@H](C)CO)C(=O)Cc2cc(NC(=O)Nc3ccc(C(F)(F)F)cc3)ccc2O[C@H]1CN(C)Cc1ccc(Oc2ccccc2)cc1	-1.7	.	112.2*	.	-0.0834
C[C@H]1CN([C@@H](C)CO)C(=O)Cc2cc(NC(=O)Cc3ccccc3)ccc2O[C@H]1CN(C)Cc1ccc(-c2ccccc2)cc1	1.7	-2.1	98.9*	-41.4	-0.151
CC1(C)CC[C@]2(C(=O)O[C@@H]3O[C@H](CO)[C@@H](O)[C@H](O)[C@H]3O)CC[C@]3(C)C(=CCC4[C@@]5(C)C[C@@H](O)[C@H](O)[C@@](C)(COC(=O)c6cc(O)c(O)c(O)c6)C5[C@H](O)C[C@]43C)[C@@H]2C1 (some centres not stated)	2.3	-1.1	108.7*	4.7	0.301
O=C1NN=C(c2ccccc2)/C1=C1\OC(c2ccccc2)=CS1	36.8	-0.3	138.8*	30.9	-0.291
C[C@@H]1O[C@@H](O[C@@H]2[C@@H](O)[C@H](OC(=O)[C@]34CCC(C)(C)CC3C3=CCC5[C@@]6(C)CC[C@H](OC7OC(CO)C(OC8OCC(O)C(O)C8O)C(O)C7O)C(C)(C)C6CC[C@@]5(C)[C@]3(C)CC4O)O[C@H]2CO)[C@H](O)[C@H](O)[C@H]1O[C@H]1OC[C@](O)(CO)[C@H]1O (some centres not stated)	14.0	-12.6	94.7*	?	0.385
CC(=O)OC1COC(OC2C(O)C(C)OC(OC3C(OC4CCC5(C)C(CCC6(C)C5CC=C5C7CC(C)(C)CCC7(C(=O)O)CCC56C)C4(C)CO)OCC(O)C3O)C2O)C(O)C1OC(C)=O (configuration not stated)	38.7	-9.3	121.9*	98.1*	-0.0357
C[C@@H]1CN([C@H](C)CO)C(=O)Cc2cc(NS(=O)(=O)c3ccc(Cl)cc3)ccc2O[C@@H]1CN(C)Cc1ccc(Cl)c(Cl)c1	-3.0	-3.4	116.7*	25.6	-3.74
O=C(OC[C@H]1O[C@@H](Oc2ccc(O)cc2)[C@H](O)[C@@H](O)[C@@H]1O)c1ccc(O)cc1	.	.	.	2.1	0.416
C[C@@H]1CN([C@@H](C)CO)C(=O)Cc2cc(N(C)C)ccc2O[C@@H]1CN(C)Cc1ccc(Oc2ccccc2)cc1	9.8	.	106.3*	-2.6	0.396
C[C@@H]1CN([C@@H](C)CO)C(=O)c2cccc(NC(=O)c3nc4ccccc4s3)c2O[C@@H]1CN(C)Cc1ccc(C(=O)O)cc1	12.4	-0.3	14.9	-12.8	0.0816
O=C1CC(c2ccccc2)Oc2cc(O)cc(O)c21 (configuration not stated)	-29.7	-2.3	10.0	-7.8	-0.0755
COc1cc(O)c2c(c1C)C(C)C(O)(CO)OC2=O (configuration not stated)	0.7	0.2	-0.8	-3.0	-0.229
COc1ccc(CCNC(=S)N2CCN(C(=O)c3ccco3)CC2)cc1OC	-1.7	-1.1	-8.9	.	.
COc1cc(OC)c(C2=NOC(C(=O)Nc3c(C)nn(Cc4ccc(F)cc4)c3C)C2)cc1Cl (configuration not stated)	-8.8	-3.4	31.1	.	.
O[C@@H]1[C@@H](O)C=C2CCN3Cc4cc5c(cc4[C@H]1C23)OCO5 (some centres not stated)	62.8	.	114.3*	95.8*	-0.626
